High-throughput results from PubChem.
This is a sample that favours compounds with a hit; in the whole collection about 4.6% have one here.
D1 antagonist: blocks dopamine activation of the human D1 receptor; P21728; HEK293 TREx D1 cells, calcium flux, dopamine EC80; hits give low values; activity change, negative = inhibition, % at 10 µM; actives 3.2% (n = 360,000); AID 504652; in the data active means activity change below about -30%; further: on the % scale 0 is the no-effect control and ±100 the full control effect
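Allosteric or orthosteric antagonism assessed as attenuation of the calcium response to EC80 dopamine, added 180 s after compound, in induced HEK293 Trex D1 cells loaded with no-wash calcium dye.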
TRHR ag: activates the human TRH receptor; P34981; TRHR cells, calcium flux fluo-8, FDSS agonist mode; activation, % at 2 µM; actives 0.18% (n = 360,000); AID 493084; further: 0% is about no effect
Target sequence (P34981 whole entry, looked up): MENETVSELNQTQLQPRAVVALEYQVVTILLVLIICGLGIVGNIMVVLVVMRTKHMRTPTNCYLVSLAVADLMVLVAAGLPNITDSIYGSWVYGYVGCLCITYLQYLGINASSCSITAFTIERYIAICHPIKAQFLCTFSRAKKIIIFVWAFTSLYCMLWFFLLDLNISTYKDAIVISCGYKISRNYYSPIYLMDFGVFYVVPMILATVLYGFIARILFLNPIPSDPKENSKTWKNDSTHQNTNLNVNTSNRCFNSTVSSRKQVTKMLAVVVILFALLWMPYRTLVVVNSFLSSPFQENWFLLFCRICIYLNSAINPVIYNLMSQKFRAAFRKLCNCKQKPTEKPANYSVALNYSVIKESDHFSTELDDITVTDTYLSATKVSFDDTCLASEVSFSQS
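Steps: seed TRHR cells overnight; add fluo-8 no-wash Ca dye, RT 30 min–1.5 h; record 10 s baseline; pin-transfer compounds; monitor fluorescence 1 cycle/s for the agonist window. Calcium increases flag candidate agonists.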
D1 agonist: agonists of human D1 dopamine receptor; P21728; HEK293 T-REx D1 cells, calcium flux, agonist mode; activation, % at 2 µM; actives 1% (n = 360,000); AID 504660; further: 0% is about no effect
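Agonism was scored from calcium flux recorded over 180 s (1 read/s) after pintool compound addition, following a 10-cycle baseline. Cells were inducible force-coupled HEK293 TREx D1, plated overnight at 30 C and loaded with no-wash calcium dye.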
D1 PAM: human D1 dopamine receptor positive modulation; P21728; HEK293 TREx D1 cells, calcium flux, dopamine EC20 potentiation; potentiation, % at 10 µM; actives 0.036% (n = 360,000); in the data active means potentiation above about 30%; further: 0% is about no effect
TRHR enhancer: allosterically enhances the human TRH receptor. enhancement, % at 2 µM. AID 493056. TRHR cells, fluo-8 calcium fluorescence, EC20 TRH enhancement. actives 0.66% (n = 360,000). P34981; in the data active means enhancement above about 30%; further: 0% is about no effect
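Enhancer read-out: after compound pinning and an initial kinetic agonist-mode read, an EC20 of TRH (10 nM final) was injected and fluo-8 calcium signal (Ex 480/Em 530) followed at 1 s/cycle for 100 cycles in TRHR-expressing cells.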
* hit, by the source's call; x = no result given. Unless noted, no stated cut-off is given here; in the data, active means activation above about 30%; inactive means the rest.

SMILES	D1 antagonist	TRHR ag	D1 agonist	D1 PAM	TRHR enhancer
CC(=O)Nc1ccc(N(C(=O)Cn2nnc3ccccc32)C(C(=O)NCc2ccccc2)c2ccc(C)cc2)cc1 (configuration not stated)	-1	1	-1	0	-10
O=C(CCN1CCN(c2ccccc2)CC1)Nc1ccc(OCc2ccccc2)cc1	1	0	1	-7	4
Cc1c(Cl)cccc1NC(=O)c1cnc2sc(N3CCCC3)nn2c1=O	-2	0	0	-6	-2
CCNC(=S)NNC(=O)c1cc(-c2cccc(OC)c2)nc2ccccc12	-2	-1	2	-3	-9
O=C(COc1ccc(C(=O)c2ccccc2)cc1)NC1CCCCCC1	-19	1	12	-1	2
O=c1/c(=C\c2ccc(O)cc2)sc2n1C(c1ccccc1)C(c1ccccc1)=NN=2 (configuration not stated)	-51*	10	33*	-10	-6
CCOC(=O)c1c(-c2ccccc2)csc1NC(=O)c1cc(-c2cccc(OC)c2)on1	-5	0	2	2	-1
COc1ccc(OCC(=O)Nc2ccc(NC(=O)c3ccco3)cc2)cc1	-2	-1	5	-4	1
O=c1oc2c(F)cc(F)cc2cc1S(=O)(=O)c1ccc(F)cc1	6	-1	69*	-1	7
CCOc1ccc(NC(=O)Nc2ccc3snnc3c2)cc1	-39*	1	28	-4	2
CCOc1ccc(-n2c(=O)[nH]cc(C(=O)N3CCCc4ccccc43)c2=O)cc1	-1	0	1	0	-1
CCOc1ccc(C(=O)OCc2cc(=O)n3nc(C(C)C)sc3n2)cc1	2	0	5	-8	-5
COc1ccc(Cc2nnc(C(=O)NCCCN3CCN(c4ccccc4F)CC3)o2)cc1OC	-6	0	4	-3	15
Cc1cc(NCc2ccccc2)c2ccccc2n1	-13	1	6	-2	-8
Cc1ccc(NC(=O)COC(=O)Cn2cnc3ccccc32)cc1S(=O)(=O)N(C)C	-85*	0	-1	-3	17
O=[N+]([O-])c1ccc(O)c(Nc2c([N+](=O)[O-])ccc3nonc23)c1	-49*	-2	19	-2	7
COc1cccc(CNC(=O)Cn2c(=O)oc3cc(S(=O)(=O)N4CCCC4)ccc32)c1	-31*	0	5	-3	1
CCOC(=O)C(NC(C)=O)C(=O)Nc1ccc(C(C)C)cc1 (configuration not stated)	-11	0	2	-2	39*
Cc1[nH]c(=S)c(C#N)c(C)c1CC(=O)c1ccc(Br)cc1	5	0	4	3	6
CC(C)[C@H](NS(=O)(=O)c1ccc2c(c1)OCCO2)C(=O)OCC(=O)Nc1cccc(Cl)c1Cl	-31*	0	4	-5	13
COC(=O)c1ccc(Cl)cc1NC(=O)NC(C)c1c(-n2cccc2)sc(C)c1C (configuration not stated)	14	0	2	-1	-9
CN1CCC(N(C)S(=O)(=O)c2ccc(NC(=O)COc3ccc(Br)cc3Cl)cc2)CC1	-44*	4	31*	-16	-6
CCOC(=O)CSc1nc2ccc(NC(=O)COc3ccccc3)cc2s1	-36*	0	10	-2	-4
CC1CCN(CC2CCN(C(=O)NCc3ccccc3)CC2)CC1	-1	1	0	-2	2
CSCC[C@H](NC(=O)OC(C)(C)C)c1nnc(SCc2cccc(F)c2)o1	-28	1	3	-4	3
SMILES	D1 antagonist	TRHR ag	D1 agonist	D1 PAM	TRHR enhancer
COc1ccc(NC(=O)CN2CCN(c3ccccc3F)CC2)c(OC)c1	-2	-1	3	0	2
COc1ccc(-c2nc(CS(=O)(=O)CC(=O)NCCCN3CCN(C)CC3)c(C)o2)cc1	-38*	0	0	-5	1
CSc1ccc(CCNC(=O)c2ccc(CS(=O)Cc3ccccc3Cl)o2)cc1 (configuration not stated)	-38*	0	6	1	-7
CC1CCCN(CCCNC(=O)c2ccc3c(c2)N(Cc2ccc(F)cc2)C(=O)c2ccccc2S3=O)C1 (configuration not stated)	4	3	39*	1	-6
Cc1c(CN2CCC(CO)(Cc3cccc(C(F)(F)F)c3)CC2)c2ccccc2n1C	7	0	82*	-1	11
CCOc1cccc(C(=O)N(Cc2ccc(C(C)C)cc2)C2CCS(=O)(=O)C2)c1 (configuration not stated)	-12	0	3	-4	3
COc1ccc(CCNC(=O)c2c(C)oc3ncn(C)c(=O)c23)c(OC)c1	4	-1	1	1	-10
COc1cc2c(c(OC)c1OC)-c1c(cc3c(c1O)OCO3)C[C@@H](C)[C@@H](C)C2	-15	0	5	2	-8
COC(=O)c1ccccc1NC(=O)Cc1noc2ccc(C)cc12	-21	0	-1	-4	10
CC(C)(C)NC(=O)CSc1nc(-c2ccc(F)cc2)cs1	3	-2	2	0	-2
O=C(Oc1ccccc1)c1ccc(COC(=O)c2cnccn2)cc1	-14	-1	7	-8	-8
O=C(CCSCCc1ccccn1)Nc1ccccc1C(F)(F)F	-13	0	2	-6	-2
CCOC(=O)C1CCN(C(=O)Cn2nc(CC)n3c(cc4sccc43)c2=O)CC1	-1	0	1	-4	30*
Oc1ccc(Br)cc1C1C=C(c2ccc3c(c2)OCO3)NC(c2c(F)cccc2Cl)N1 (configuration not stated)	-56*	1	19	-4	-2
Cc1ccc(OCCOCCn2ccnc2)c(Br)c1	-55*	-1	31*	-8	16
O=C(CSc1ccc(-c2ccc(Cl)cc2)nn1)N1CCCc2ccccc21	-34*	2	6	-6	-6
Cc1ccc(N(CC(=O)Nc2cc(C)ccc2C)S(C)(=O)=O)cc1	-38*	0	3	1	-3
COc1ccc(NC(=O)C(c2ccc(Cl)cc2)C(C)C)cn1 (configuration not stated)	3	6	39*	10	2
CC(CN(C)C)CN1c2ccccc2CCc2ccccc21 (configuration not stated)	-81*	3	12	-12	-6
